MEP2 TOR yeast: yeast TOR pathway MEP2-GFP modulation; S. cerevisiae MEP2-GFP strain, flow cytometry GFP, 3 h; 100% = DMSO control level; AID 2016; actives 0.51% (n = 330,000); GFP response vs DMSO, % at 10 µM;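 active means GFP response versus DMSO above a set limit, roughly screen mean plus 3 SD, cut at about 180% in these data; inconclusive means fewer than 70 cells counted for a yeast strain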;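 further: median GFP fluorescence of the barcode-gated MEP2-GFP cells per well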
CIT2 TOR yeast: yeast TOR pathway CIT2-GFP modulation | S. cerevisiae CIT2-GFP strain, flow cytometry, 3 h; 100 means same as DMSO wells | AID 2029 | actives 0.065% (n = 320,000) | GFP response vs DMSO, % at 10 µM;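 active means GFP response relative to DMSO above a set limit, near the screen mean plus 3 SD, cut at about 150% in these data; inconclusive means Fewer than 70 cells measured for a yeast strain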;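 further: ratio of well median GFP fluorescence to mean of DMSO wells on the plate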
RPL19A-GFP yeast: alters RPL19A-GFP fluorescence in TOR pathway yeast screen. S. cerevisiae RPL19A-GFP strain, flow cytometry, 3 h; active compounds read low. percent response vs DMSO, % at 10 µM. actives 0.3% (n = 330,000);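 active means percent response vs DMSO below 50%; inconclusive means fewer than 70 events counted for the yeast strain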;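 further: median channel GFP fluorescence of the barcoded RPL19A-GFP strain; ratio of sample median GFP to plate DMSO average so 100% = DMSO; lower means less RPL19A-GFP as with rapamycin TOR inhibition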
DSG3 Ab inh: human desmoglein-3 autoantibody binding inhibition. DSG3-coupled beads, scFv-anti-DSG3-GFP binding, flow cytometry; active compounds read low. binding (percent of control), % at 10 µM. actives 0.48% (n = 310,000);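 active means binding more than 3 SD below its plate's average and above zero; inconclusive means below that plate limit but binding exactly zero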;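 further: hits lower antibody fragment binding to DSG3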
LAP4-GFP MLPCN: yeast TOR pathway LAP4-GFP modulation | actives 0.34% (n = 320,000) | GFP response vs DMSO, % at 10 µM | S. cerevisiae LAP4-GFP multiplex, flow cytometry GFP, 3 h; median GFP as percent of DMSO wells;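 active means GFP response vs DMSO above a set limit, about the screen mean plus 3 SD, cut at about 150% in these data; inconclusive means under 70 cell events counted for the yeast strain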
AGP1-GFP MLPCN: modulators of TOR pathway AGP1-GFP in S. cerevisiae | S. cerevisiae AGP1-GFP multiplex flow cytometry, 3 h; GFP as percent of DMSO wells | GFP response vs DMSO, % at 10 µM | actives 0.02% (n = 320,000) | AID 2066;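 active means GFP response relative to DMSO above a set limit, near screen average plus 3 SD, cut at about 150% in these data; inconclusive means fewer than 70 cells counted for the yeast strain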;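 further: median GFP channel fluorescence of the gated AGP1 strain per well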
* = called active by the depositor; ? = inconclusive; · = no result shown; [ ] = another dose, or the depositor's remark. A selection: hits, their analogues and other compounds. The true share with any hit is near 1.2%.

SMILES | MEP2 TOR yeast | CIT2 TOR yeast | RPL19A-GFP yeast | DSG3 Ab inh | LAP4-GFP MLPCN | AGP1-GFP MLPCN
O=C1N[C@@H](Cc2ccccc2)C(=O)N2[C@H]3Nc4ccccc4[C@@]3([C@]34C[C@H]5C(=O)N[C@@H](Cc6ccccc6)C(=O)N5[C@H]3Nc3ccccc34)C[C@@H]12 | 98 | 99 | 99 | · | 91 | 103
COc1ccc([C@H]2C[C@H](n3cc(COC(=O)c4ccccc4)nn3)[C@@H](O)CN2C(=O)c2cccs2)cc1 | · | · | · | 100 | · | ·
CC(C)(C)NC(=O)C(OC(=O)c1cccs1)c1ccc(F)cc1 (configuration not stated) | 96 | 90 | 97 | -16* | 96 | 102
CSc1nnc(Cc2cc(=O)[nH]c(=O)[nH]2)n1-c1cccc(C)c1 | 225*[may fluoresce violet] | ? | 53 | · | 96 | 17
O=[N+]([O-])c1cccc(-c2ccc(/C=N/Nc3nc(N4CCCCC4)nc(N4CCCCC4)n3)o2)c1 | 115 | 102 | 89 | 103 | 152* | 103
O=C(CC1S/C(=N/N=C2CCCCCC2)NC1=O)Nc1ccccc1C(F)(F)F (configuration not stated) | 182*[may fluoresce violet] | ? | 46*[may fluoresce violet] | 109 | 71 | ?
O=C(Nc1cc(Cl)ccc1Cl)c1ccc(OC(=O)c2ccco2)cc1 | 104 | 102 | 100 | 65* | 105 | 104
Nc1ccc(-c2nc3ccc(N)cc3s2)cc1 | 290*[may fluoresce violet] | ? | 90 | 105 | 97 | 25
O=C(COc1ccccc1)Nc1ccc(Cl)cc1Cl | 95 | 93 | 98 | · | 115 | 95
C#CCNC(=O)C1=C[C@H](c2ccc3c(c2)OCO3)[C@@H](CCCO)[C@H](OCC)O1 | 300*[may fluoresce violet] | ? | 46*[may fluoresce violet] | 101 | 75 | ?
CC1(C)CC(=O)c2c(O)cc(OCC(=O)Nc3ccc(CCO)cc3)cc2O1 | 109 | 103 | 101 | 107 | 103 | 107
CC(C)c1ccc(S(=O)(=O)N2CCN(C(=O)c3ccncc3)CC2)cc1 | 105 | 103 | 102 | · | 112 | 107
COc1ccccc1C(=O)Nc1ccc(Br)c2cccnc12 | 103 | 106 | 103 | 115 | 87 | 100
COc1ccc(OCc2nnc(SCC(=O)N3CCCc4ccccc43)n2-c2ccc(C)cc2)cc1 | 214*[may fluoresce violet] | ? | 66 | 100 | 96 | 21
Cn1nc(C(=O)OCC(=O)Nc2ccccc2OC(F)F)c2ccccc2c1=O | 109 | 103 | 113 | 101 | 113 | 111
Cc1ccccc1C(=O)NC(=S)NCC(=O)c1ccccc1 | 103 | 100 | 96 | 102 | 97 | 97
O=C(CC1C(=O)NCCN1Cc1ccc(-c2ccccc2)cc1)NCc1ccccc1 (configuration not stated) | 102 | 111 | 103 | 97 | 105 | 111
Nn1c(COc2ccccc2F)nnc1SCC(=O)NCC1CCCO1 (configuration not stated) | · | · | · | 98 | · | ·
CC(C)N(Cc1cc2ccccc2[nH]c1=O)C(=O)c1cccc([N+](=O)[O-])c1 | 319*[may fluoresce violet] | ? | 44*[may fluoresce violet] | 86 | 97 | ?
O=C(Nc1ccc(-n2cccc2)cc1)C1CC1 | 98 | 91 | 94 | 68* | 92 | 82
Cc1cc(C)cc(N(CC(=O)NC2CCC(C)CC2)S(=O)(=O)c2c(C)noc2C)c1 (configuration not stated) | 105 | 96 | 100 | 91* | 99 | 100
Cc1ccc(/C=N\NC(=O)C2CN(S(=O)(=O)c3ccccc3)CCN2S(=O)(=O)c2ccccc2)cc1 (configuration not stated) | 204*[may fluoresce violet] | ? | 24*[may fluoresce violet] | 98 | 69 | ?
CC(=O)N[C@@H](CC(=O)N[C@H](CCC(=O)O)C(=O)O)C(=O)O | 528*[may fluoresce violet] | ? | 47*[may fluoresce violet] | 91 | 100 | 16
O=C(O)c1ccc(C2SCC(=O)N2Cc2ccco2)cc1 (configuration not stated) | 101 | 98 | 95 | 99 | 96 | 101
CC1CCN(S(=O)(=O)c2cccc(-c3cn4cc(Cl)ccc4n3)c2)CC1 | 93 | 87 | 93 | 105 | 158* | 98
SMILES | MEP2 TOR yeast | CIT2 TOR yeast | RPL19A-GFP yeast | DSG3 Ab inh | LAP4-GFP MLPCN | AGP1-GFP MLPCN
CN1CCN(S(=O)(=O)c2ccc3ccccc3c2)CC1 | 101 | 108 | 99 | 106 | 102 | 108
COc1ccc(S(=O)(=O)N2CCCCC2)cc1NC(=O)CCNC(=O)c1ccc(Cl)cc1 | 105 | 113 | 101 | 50* | 94 | 106
O=C(NCC1COc2ccccc2O1)C1CCN(S(=O)(=O)c2ccccc2)CC1 (configuration not stated) | 92 | 94 | 94 | · | 92 | 95
CCCCNc1c(-c2ccc(SC(C)CC)cc2)nc2cnccn12 (configuration not stated) | 101 | 74 | 87 | 133 | 137 | 85
Cc1ccc(C(=O)OCC(=O)N2CC(C)OC(C)C2)cc1 (configuration not stated) | 101 | 95 | 94 | 103 | 105 | 97
CCC12CC3CC(C1)CC(C(=O)O)(C3)C2 | 183*[may fluoresce violet] | ? | 56 | 97 | 101 | 15
CCCN(CCC)c1ccc(/C=C/c2ccc3cc(OCC)ccc3n2)cc1 | 231*[may fluoresce violet] | ? | 76 | 119 | 96 | 15
CCCCNC(=O)c1cc2c(=O)n3cccc(C)c3nc2n(CCN2CCOCC2)c1=N | 231*[may fluoresce violet] | ? | 43*[may fluoresce violet] | 113 | 75 | ?
Cc1ccc(NC(=O)COc2cccnc2[N+](=O)[O-])cc1S(=O)(=O)N1CCCCC1 | 102 | 99 | 102 | · | 87 | 98
Cc1cc(NC(=O)CS(=O)(=O)c2cn(Cc3ccc(F)cc3)c3ccccc23)no1 | 104 | 108 | 101 | -23* | 120 | 107
CC1CCC2(CC1)NC(=O)N(NC(=O)c1ccc(OC(C)C)cc1)C2=O (configuration not stated) | · | · | · | 96 | · | ·
CC(OC(=O)CSc1ccc([N+](=O)[O-])cc1)C(=O)NCc1ccccc1 (configuration not stated) | 83 | 85 | 58 | 107 | 201* | 83
Cn1c(=O)oc2cc(S(=O)(=O)N3CCC(C(=O)NCC4COc5ccccc5O4)CC3)ccc21 (configuration not stated) | 93 | 106 | 106 | -15* | 95 | 109
c1ccc(CNc2cnccn2)cc1 | 98 | 98 | 97 | 100 | 98 | 97
COc1cccc(N=Cc2ccc(O)cc2O)c1 | 104 | 95 | 95 | 85* | 93 | 107
CCc1ccc(NC(=O)CSc2nc3ccccc3c(=O)n2CCCC(=O)NCCCN2CCOCC2)cc1 | 103 | 103 | 101 | · | 102 | 103
COc1ccc(NC(=O)COC(=O)Cc2ccsc2)c(OC)c1 | 94 | 100 | 95 | 101 | 101 | 97
Cc1ccc(Cl)cc1NS(=O)(=O)c1ccc2oc(=O)ccc2c1 | 106 | 106 | 103 | 113 | 98 | 103
COc1ccc2nc(/C=N/NC(=O)CCCCCNC(=O)OC(C)(C)C)ccc2c1 | 204*[may fluoresce violet] | ? | 62 | · | 108 | ?
CC(Sc1nnc(NC(=O)c2cc3ccccc3oc2=O)s1)c1ccccc1 (configuration not stated) | 100 | 96 | 98 | 72* | 99 | 103
COc1ccc(-c2ccc(-c3nc4c(c(=O)[nH]c(=O)n4Cc4ccccc4)n3C)o2)c([N+](=O)[O-])c1 | 94 | 104 | 99 | 76* | 79 | 97
CC(C)[C@H](NC(=O)c1ccco1)C(=O)OCC(=O)Nc1cccc(F)c1 | 120 | 107 | 98 | 98 | 101 | 99

Screening data from PubChem BioAssay.
